Residues, ends and D or L forms follow the SMILES beside them.

Holding throughout (conditions): Compound concentration 20.0 uM
Experiment [1] has as its target Tyrosine-protein kinase ABL1 (Homo sapiens) (UniProt P00519).
The target of experiment [2] is Bromodomain-containing protein 4 (Homo sapiens) (UniProt O60885).
Experiment [3] has as its target Cyclin-dependent kinase 2 (Homo sapiens) (UniProt P24941).
Experiment [4] has as its target Casein kinase I isoform delta (Homo sapiens) (UniProt P48730).
Experiment [5] deals with Glycogen synthase kinase-3 beta (Homo sapiens) (UniProt P49841).
Chain of Glycogen synthase kinase-3 beta (Homo sapiens) (P49841 whole entry, looked up): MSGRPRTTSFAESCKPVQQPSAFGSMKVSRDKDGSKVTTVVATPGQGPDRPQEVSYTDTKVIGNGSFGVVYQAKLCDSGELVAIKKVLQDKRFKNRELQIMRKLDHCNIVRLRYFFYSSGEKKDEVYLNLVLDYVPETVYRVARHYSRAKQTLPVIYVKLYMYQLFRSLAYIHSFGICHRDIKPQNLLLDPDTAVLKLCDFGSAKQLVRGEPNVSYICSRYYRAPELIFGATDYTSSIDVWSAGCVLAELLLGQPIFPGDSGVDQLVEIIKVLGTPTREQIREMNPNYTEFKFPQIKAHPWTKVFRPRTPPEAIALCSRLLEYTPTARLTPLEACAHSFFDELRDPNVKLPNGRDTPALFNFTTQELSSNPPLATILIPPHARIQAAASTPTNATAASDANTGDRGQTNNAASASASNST
Experiment [6] addresses Mitogen-activated protein kinase 1 (Homo sapiens) (UniProt P28482).
The target in experiment [7] is T1, Aurora kinase A (Homo sapiens) (UniProt O14965).
T1 sequence (whole entry): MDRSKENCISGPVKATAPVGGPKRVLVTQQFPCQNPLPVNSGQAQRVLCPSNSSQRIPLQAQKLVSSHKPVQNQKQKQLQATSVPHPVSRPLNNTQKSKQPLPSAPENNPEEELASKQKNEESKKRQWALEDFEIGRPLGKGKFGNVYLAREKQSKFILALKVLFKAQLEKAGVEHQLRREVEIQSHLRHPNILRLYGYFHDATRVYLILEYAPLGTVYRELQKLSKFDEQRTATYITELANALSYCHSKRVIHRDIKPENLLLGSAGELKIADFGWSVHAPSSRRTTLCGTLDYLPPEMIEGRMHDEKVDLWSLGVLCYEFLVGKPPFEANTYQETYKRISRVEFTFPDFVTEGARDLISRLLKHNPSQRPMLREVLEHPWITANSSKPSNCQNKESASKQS

In experiment [8] the target is T2, Transcription intermediary factor 1-alpha (Homo sapiens) (UniProt O15164).
T2 sequence (whole entry): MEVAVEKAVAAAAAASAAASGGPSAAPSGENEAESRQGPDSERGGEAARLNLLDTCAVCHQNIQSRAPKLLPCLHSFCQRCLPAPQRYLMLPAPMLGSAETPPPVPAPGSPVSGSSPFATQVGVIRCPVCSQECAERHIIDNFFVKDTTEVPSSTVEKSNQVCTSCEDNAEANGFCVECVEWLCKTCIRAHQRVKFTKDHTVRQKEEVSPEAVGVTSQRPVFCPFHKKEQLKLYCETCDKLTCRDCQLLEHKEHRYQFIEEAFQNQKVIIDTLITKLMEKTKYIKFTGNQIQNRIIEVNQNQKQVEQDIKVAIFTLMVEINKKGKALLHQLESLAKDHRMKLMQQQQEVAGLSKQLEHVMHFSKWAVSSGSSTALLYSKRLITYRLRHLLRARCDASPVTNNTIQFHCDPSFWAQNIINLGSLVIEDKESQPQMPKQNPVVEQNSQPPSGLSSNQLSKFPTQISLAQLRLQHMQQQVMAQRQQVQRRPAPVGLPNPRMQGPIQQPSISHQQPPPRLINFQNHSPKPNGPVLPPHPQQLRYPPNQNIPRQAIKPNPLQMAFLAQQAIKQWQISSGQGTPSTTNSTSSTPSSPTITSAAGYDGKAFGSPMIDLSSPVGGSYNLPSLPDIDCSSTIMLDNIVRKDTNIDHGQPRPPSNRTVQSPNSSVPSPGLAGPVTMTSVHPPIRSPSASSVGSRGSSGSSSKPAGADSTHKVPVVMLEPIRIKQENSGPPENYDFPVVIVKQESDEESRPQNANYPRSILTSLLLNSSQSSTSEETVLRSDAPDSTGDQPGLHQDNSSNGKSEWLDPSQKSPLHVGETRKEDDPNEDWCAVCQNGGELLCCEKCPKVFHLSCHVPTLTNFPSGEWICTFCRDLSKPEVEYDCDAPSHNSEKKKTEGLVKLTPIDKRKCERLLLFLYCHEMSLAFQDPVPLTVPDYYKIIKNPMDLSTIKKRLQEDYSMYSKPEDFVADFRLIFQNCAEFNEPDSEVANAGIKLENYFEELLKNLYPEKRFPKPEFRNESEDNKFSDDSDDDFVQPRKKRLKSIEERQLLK

Chain of Casein kinase I isoform delta (Homo sapiens) (P48730 whole entry, looked up, canonical isoform): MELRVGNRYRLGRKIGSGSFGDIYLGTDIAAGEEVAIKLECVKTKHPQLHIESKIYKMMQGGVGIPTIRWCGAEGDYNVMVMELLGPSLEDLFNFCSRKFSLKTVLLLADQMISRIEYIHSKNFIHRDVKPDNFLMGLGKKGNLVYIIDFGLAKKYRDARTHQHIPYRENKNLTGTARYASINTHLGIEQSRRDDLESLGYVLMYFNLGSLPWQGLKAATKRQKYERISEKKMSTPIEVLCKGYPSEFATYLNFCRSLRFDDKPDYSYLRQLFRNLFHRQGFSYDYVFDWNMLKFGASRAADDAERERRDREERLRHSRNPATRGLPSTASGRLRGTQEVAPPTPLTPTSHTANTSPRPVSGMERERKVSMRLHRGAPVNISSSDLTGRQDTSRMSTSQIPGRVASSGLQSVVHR
Chain of Mitogen-activated protein kinase 1 (Homo sapiens) (P28482 whole entry): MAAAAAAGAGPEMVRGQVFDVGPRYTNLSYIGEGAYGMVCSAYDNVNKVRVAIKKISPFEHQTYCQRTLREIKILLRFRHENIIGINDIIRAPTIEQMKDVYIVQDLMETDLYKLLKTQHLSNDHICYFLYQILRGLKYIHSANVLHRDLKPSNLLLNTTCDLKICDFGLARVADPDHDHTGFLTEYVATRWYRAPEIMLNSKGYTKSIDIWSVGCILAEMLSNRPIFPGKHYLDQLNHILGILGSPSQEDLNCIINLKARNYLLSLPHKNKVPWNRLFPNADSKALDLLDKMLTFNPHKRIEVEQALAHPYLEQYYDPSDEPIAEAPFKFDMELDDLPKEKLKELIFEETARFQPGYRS
Chain of Tyrosine-protein kinase ABL1 (Homo sapiens) (P00519 whole entry): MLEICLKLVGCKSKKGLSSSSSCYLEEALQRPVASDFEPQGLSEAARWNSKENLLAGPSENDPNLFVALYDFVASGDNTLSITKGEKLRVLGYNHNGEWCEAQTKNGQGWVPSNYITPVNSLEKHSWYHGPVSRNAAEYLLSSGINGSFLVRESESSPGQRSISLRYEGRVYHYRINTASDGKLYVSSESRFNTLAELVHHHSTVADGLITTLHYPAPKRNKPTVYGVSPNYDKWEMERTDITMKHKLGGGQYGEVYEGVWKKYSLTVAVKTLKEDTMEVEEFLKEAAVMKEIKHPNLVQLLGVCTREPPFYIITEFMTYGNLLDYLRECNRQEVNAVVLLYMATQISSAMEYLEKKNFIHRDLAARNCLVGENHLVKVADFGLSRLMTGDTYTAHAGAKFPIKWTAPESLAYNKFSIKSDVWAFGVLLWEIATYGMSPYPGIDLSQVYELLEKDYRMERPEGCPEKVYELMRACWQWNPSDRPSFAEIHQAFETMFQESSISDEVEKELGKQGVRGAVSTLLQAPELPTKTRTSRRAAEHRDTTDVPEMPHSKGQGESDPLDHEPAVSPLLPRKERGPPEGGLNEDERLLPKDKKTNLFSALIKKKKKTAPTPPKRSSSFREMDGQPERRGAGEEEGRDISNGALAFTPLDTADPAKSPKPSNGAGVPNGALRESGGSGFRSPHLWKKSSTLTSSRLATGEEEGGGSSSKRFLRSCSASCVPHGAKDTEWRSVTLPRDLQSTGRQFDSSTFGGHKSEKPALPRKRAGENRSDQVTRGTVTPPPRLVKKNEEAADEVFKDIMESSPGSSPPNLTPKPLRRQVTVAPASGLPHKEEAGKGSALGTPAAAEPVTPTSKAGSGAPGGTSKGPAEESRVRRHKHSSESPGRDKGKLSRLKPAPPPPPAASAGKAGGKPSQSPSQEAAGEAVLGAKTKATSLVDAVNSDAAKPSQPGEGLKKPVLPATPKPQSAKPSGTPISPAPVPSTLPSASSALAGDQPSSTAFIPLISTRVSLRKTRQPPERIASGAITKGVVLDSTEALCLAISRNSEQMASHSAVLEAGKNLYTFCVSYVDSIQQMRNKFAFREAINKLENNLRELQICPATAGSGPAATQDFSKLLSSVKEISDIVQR

Consider `COCc1nc(C(F)(F)F)[nH]c1-c1cc(C(=O)N2CC(c3ccc(C#N)cc3)C2)c(C)cc1C`, for which the ΔTm (in general, the change in melting temperature against a reference sample) in experiment [1] is 0.13 °C; in experiment [2], -3.21 °C; in experiment [3] it was -0.08 °C; in experiment [4], -0.27 °C; in experiment [5], -1.21 °C; in experiment [6], 0.07 °C. Besides, the values for the ΔTm in experiment [7] and in experiment [8] were -2.54 °C and -1.79 °C, respectively.

Take `C[C@]1(c2nc3c(C(N)=O)cccc3[nH]2)CCCN1`: the ΔTm in experiment [1] is 0.02 °C; in experiment [2] it was -2.57 °C; in experiment [3] it was -0.1 °C; in experiment [4], 0.16 °C; in experiment [5] it was -0.63 °C; in experiment [6], -0.01 °C. The ΔTm was -1.66 °C in experiment [7] and 1.28 °C in experiment [8].

As for `CCCN(CCC)c1ccc(C=O)cc1Br`, the ΔTm is 0.01 °C in experiment [1]; -2.88 °C in experiment [2]; -0.15 °C in experiment [3]; -0.24 °C in experiment [4]; -0.05 °C in experiment [5]; 0.17 °C in experiment [6]. Besides, the figures for the ΔTm in experiment [7] and in experiment [8] were -2.25 °C and -0.42 °C, respectively.

As for `COc1ncc(C)cc1CC[C@@](O)(CC(=O)O)C(=O)O`, the ΔTm in experiment [1] was 0.5 °C; in experiment [2], -1.94 °C; in experiment [3], 0.22 °C; in experiment [4], -0.36 °C; in experiment [5], 0.4 °C; in experiment [6], 0.35 °C. Besides, the ΔTm in experiment [7] was -1.39 °C; in experiment [8], -0.23 °C.

Take `O=C(c1ccc2[nH]ccc2c1)N1CCN(S(=O)(=O)c2ccc3[nH]c(=O)oc3c2)CC1`: the ΔTm was 0.69 °C in experiment [1]; -2.8 °C in experiment [2]; -0.68 °C in experiment [3]; 0.15 °C in experiment [4]; 0 °C in experiment [5]; 0.48 °C in experiment [6]. The ΔTm in experiment [7] was -1.69 °C; in experiment [8] it was -0.16 °C.

Take `O=C(NCC1(c2nc(-c3ccccc3)cs2)CCOCC1)c1cccc(-c2noc(C(F)(F)F)n2)c1`: the ΔTm was 0 °C in experiment [1]; -2.25 °C in experiment [2]; 0.39 °C in experiment [3]; 0.15 °C in experiment [4]; -0.34 °C in experiment [5]; -4.88 °C in experiment [6]. The results for the ΔTm in experiment [7] and in experiment [8] were -0.64 °C and -1.09 °C, respectively.

For `COc1ccc(C(=O)N[C@H](C(=O)N2CCC[C@H]2C(=O)N[C@H](C(=O)C(F)(F)F)C(C)C)C(C)C)cc1`, the ΔTm is 0.01 °C in experiment [1]; 0.28 °C in experiment [2]; 0.69 °C in experiment [3]; -0.09 °C in experiment [4]; -0.75 °C in experiment [5]; 0.2 °C in experiment [6]. Further, the ΔTm in experiment [7] is -1.47 °C; in experiment [8] it was 1.59 °C.

As to `CCN(C(=O)c1cc(F)ccc1Oc1cncnc1N1CC2(CCN(C[C@H]3CC[C@H](NS(=O)(=O)CC)CC3)CC2)C1)C(C)C`, the ΔTm is 0.7 °C in experiment [1]; -2.35 °C in experiment [2]; 0.16 °C in experiment [3]; -0.01 °C in experiment [4]; -0.74 °C in experiment [5]; 0.48 °C in experiment [6]. Moreover, the ΔTm in experiment [7] is -2.26 °C; in experiment [8], 0.24 °C.

Consider `CC(=O)N[C@H](C(=O)N[C@@H](CC(=O)O)C(=O)N[C@H](C(=O)N[C@@H](C)C(=O)N[C@H](C=O)CC(=O)O)C(C)C)C(C)C` (Ac-VDVAD-aldehyde), for which the thermal shift (ΔTm) was 0.62 °C in experiment [1]; -2.7 °C in experiment [2]; -0.17 °C in experiment [3]; -0.1 °C in experiment [4]; 0.07 °C in experiment [5]; 0 °C in experiment [6]. The ΔTm in experiment [7] was -1.39 °C; in experiment [8] it was -0.67 °C.

Regarding `C[C@@H]1OC(=O)NN=C1c1ccc(-c2ccc(F)cc2)c(C(F)(F)F)c1`, the ΔTm in experiment [1] is -1.46 °C; in experiment [2], -3.44 °C; in experiment [3], -0.76 °C; in experiment [4], -0.33 °C; in experiment [5], -7.28 °C; in experiment [6] it was -0.02 °C. Moreover, the ΔTm in experiment [7] is -7.3 °C; in experiment [8], -0.48 °C.

Turning to `Nc1ncnc2c1ncn2[C@@H]1O[C@H](C(=O)N2CCN(CC(=O)Nc3cccc4c3CNC4=O)CC2)[C@@H](O)[C@H]1O`, the ΔTm in experiment [1] was 0.45 °C; in experiment [2], -1.31 °C; in experiment [3] it was -0.11 °C; in experiment [4], 0.22 °C; in experiment [5] it was -0.59 °C; in experiment [6], 0.31 °C. The results for the ΔTm in experiment [7] and in experiment [8] were -1.04 °C and -0.61 °C, respectively.

Turning to `CC(=O)N[C@@H](C)C(=O)N[C@@H](CCC(=O)O)C(=O)N[C@H](C(=O)N[C@@H](C=O)CC(=O)O)C(C)C`, the ΔTm is 0.22 °C in experiment [1]; -2.8 °C in experiment [2]; -0.37 °C in experiment [3]; 0.14 °C in experiment [4]; -0.69 °C in experiment [5]; 0.23 °C in experiment [6]. The ΔTm in experiment [7] was -1.91 °C; in experiment [8], -0.66 °C.

In the case of `CCCCOc1c(OC)cc(C(=O)NCC2(N(C)C)CCOCC2)cc1OC`, the ΔTm is 0.07 °C in experiment [1]; 0.11 °C in experiment [2]; 0.02 °C in experiment [3]; -0.36 °C in experiment [4]; -1.71 °C in experiment [5]; 0.03 °C in experiment [6]. The figures for the ΔTm in experiment [7] and in experiment [8] were -2.39 °C and -0.41 °C, respectively.

With `CC/C(=C(/c1ccc(/C=C/C(=O)O)cc1)c1ccc2[nH]ncc2c1)c1ccc(F)cc1Cl`, the thermal shift (ΔTm) in experiment [1] was -5.16 °C; in experiment [2] it was -0.16 °C; in experiment [3], -3.66 °C; in experiment [4], -4.37 °C; in experiment [5], 3.37 °C; in experiment [6], 0 °C. The ΔTm stood at 1.69 °C in experiment [7] and 0 °C in experiment [8].

For the compound `Nc1ccccc1NC(=O)c1ccc(CNc2nccc(-c3cccnc3)n2)cc1`, the ΔTm is 1.28 °C in experiment [1]; -1.59 °C in experiment [2]; 0.7 °C in experiment [3]; 2.88 °C in experiment [4]; 0.76 °C in experiment [5]; 0.18 °C in experiment [6]. Also, the ΔTm in experiment [7] was 5.93 °C; in experiment [8], -0.03 °C.

As to `C[C@@H](Oc1ccc(CNC(=O)c2cccnc2Oc2ccc3c(c2)OCO3)c(F)c1)C(=O)O`, the thermal shift (ΔTm) in experiment [1] is 0.69 °C; in experiment [2], -1.71 °C; in experiment [3] it was 0.09 °C; in experiment [4], -0.5 °C; in experiment [5], -0.12 °C; in experiment [6], 0.23 °C. Further, the ΔTm is -1.52 °C in experiment [7] and -0.05 °C in experiment [8].

With `O=C(c1cccc(-c2ccc(-c3cn(C(=O)N4CCCCC4c4ccccc4)nn3)cc2)c1)N1CCCCC1` (stereo unspecified), the ΔTm in experiment [1] was 1.85 °C; in experiment [2] it was 11.3 °C; in experiment [3], 0.3 °C; in experiment [4] it was 0.93 °C; in experiment [5] it was -2.22 °C; in experiment [6] it was 1.43 °C. Also, the thermal shift (ΔTm) in experiment [7] is 4.6 °C; in experiment [8] it was -0.32 °C.

Source of the values: ChEMBL document CHEMBL5724796, “Tm Shift (DSF) assay results for EUbOPEN Chemogenomics Library” (2024).
